The text below walks through data of PubChem BioAssay (Tox21).

Several values for one entry are separate records, joined by “and”; a condition that tells them apart may be missing. Identical values can stand only once. Inconclusive results are not listed. The source holds several records for some structures; these can differ, active in one and inactive in another. Activity calls are given as the source filed them. Calls come from the whole dose curve; as a rule, active = well fitted curve in the direction sought with a large enough effect in the repeat runs; inconclusive = weak or mixed curves; inactive = no such curve, though single readings can be large; an effect the other way counts as inactive or inconclusive. Residues, ends and D or L forms follow the SMILES beside them.

The target in test [1] is Nuclear receptor subfamily 1 group I member 2 (Rattus norvegicus) (UniProt Q9R1A7). Description: Rat pregnane X receptor (rPXR) activation by small molecules, qHTS assay (AID 1346983). Note: nearly all actives have a fitted effect of over 20% in size. Particulars: rPXR luciferase reporter cells, One-Glo luminescence, 24 h; max activation: stronger effect = higher value. Summed up: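 Cell-based rPXR activation assay: rPXR cells, 2,000 per well, rested 5hr at 37 C, then exposed to compounds in DMSO for 24 hr at 37 C. Luciferase activity read by One-Glo luminescence after 30 min at room temperature.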

Test [2] concerns the target Nuclear receptor subfamily 1 group I member 2 (Homo sapiens) (UniProt O75469). As to the kind of experiment: CYP3A4 induction through human pregnane X receptor (PXR) by small molecules, qHTS assay (AID 1346984). Note: nearly all actives have a fitted effect of over 40% in size. As to conditions: DPX-2 HepG2 PXR, CYP3A4-luciferin luminescence, 24 h; series mostly up to 46.1 µM. Summed up: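 Cells (DPX-2; HepG2 with PXR element plus CYP3A4-promoter luciferase) settled 5hr, then were treated 24hr at 37C. A 3hr, 3uM-final Luciferin-IPA step preceded luminescence measurement with One-Glo.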

The target is the same in test [3]. Description: Human pregnane X receptor (PXR) activation by small molecules, qHTS assay (AID 1346985). Note: nearly all actives have a fitted effect of over 40% in size. As to conditions: DPX-2 HepG2 CYP3A4-luciferase, 24 h; series mostly up to 38.3 µM. Summed up: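 DPX-2 cells (HepG2 co-transfected with a PXR response element and a CYP3A4-promoter luciferase construct) were seeded at 2,000 per well, rested 5 hr at 37C, then exposed to DMSO-dissolved compounds for 24 hr. Activation was read as luciferase luminescence.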
% is set by controls: 0 for no effect and ±100 for the full control effect; potency is the fitted concentration of half-maximal effect.

Chain of Nuclear receptor subfamily 1 group I member 2 (Rattus norvegicus) (Q9R1A7 whole entry, looked up): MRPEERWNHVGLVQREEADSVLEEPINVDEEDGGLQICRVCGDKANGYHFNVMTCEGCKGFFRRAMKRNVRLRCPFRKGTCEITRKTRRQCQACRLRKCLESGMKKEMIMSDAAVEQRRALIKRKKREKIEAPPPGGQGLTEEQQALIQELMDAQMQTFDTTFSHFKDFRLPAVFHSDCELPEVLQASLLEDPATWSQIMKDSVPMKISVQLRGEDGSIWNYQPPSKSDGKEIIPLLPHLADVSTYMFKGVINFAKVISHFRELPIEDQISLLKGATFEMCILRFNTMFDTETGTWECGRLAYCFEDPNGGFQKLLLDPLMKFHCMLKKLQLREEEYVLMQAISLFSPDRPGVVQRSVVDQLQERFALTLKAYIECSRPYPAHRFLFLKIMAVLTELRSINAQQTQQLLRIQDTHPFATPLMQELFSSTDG

Consider `CC(C)[C@H](NC(=O)[C@H](CC(=O)O)NC(=O)[C@H](CCCCN)NC(=O)[C@@H](N)CCCN=C(N)N)C(=O)N[C@@H](Cc1ccc(O)cc1)C(=O)O` (H-RKDVY-OH), for which, in test [1], the max activation is -1.21% (inactive). Further, the Potency result in test [2] and in test [3] was “inactive” in each case.
For `Cc1onc(-c2c(F)cccc2Cl)c1C(=O)N[C@@H]1C(=O)N2[C@@H]1SC(C)(C)[C@@H]2C(=O)O`, in test [1], the max activation is -1.83% (inactive) and -3.33% (inactive). For the same compound, the Potency entry in test [2] is “inactive”. Also, the Potency result in test [3] is “inactive and 25.1 µM (active)”.
Turning to `CNC(=O)OCc1cccc(COC(=O)NC)n1`, the max activation in test [1] is 8.37% (inactive). For the same compound, the Potency entry in test [2] and in test [3] was “inactive” each time.
`CCN(CC)C(=S)S`: the max activation in test [1] was -4.17% (inactive).
In the case of `Cc1ccc(C(C)(C)c2ccc(C)cc2)cc1`, in test [1], the max activation is -4.5% (inactive). Moreover, the Potency entry in test [2] and in test [3] was “inactive” each time.
As for `CC(C)(C)c1ccc2c(S(=O)(=O)O)c(C(C)(C)C)ccc2c1`, the max activation in test [1] is -3.68% (inactive).
Regarding `CNCCC=C1c2ccccc2CCc2ccccc21`, the max activation in test [1] was -3.34% (inactive). Moreover, in test [2], the Potency was 7.08 µM (active).
`O=C1CCC(c2ccccc2)(C2CCN(Cc3ccccc3)CC2)C(=O)N1` (stereo not given): the max activation in test [1] was 4.99% (inactive). Further, the Potency in test [2] is 14.1 µM (active); in test [3] it was 5.62 µM (active).
Taken in the same sequence, the figures for `COC1[C@@H](O[C@@H]2O[C@H](C)[C@@H](O[C@H]3C[C@@](C)(O)[C@H](OC(=O)CC(C)C)[C@H](C)O3)[C@H](N(C)C)[C@H]2O)[C@@H](CC=O)C[C@@H](C)[C@@H](O)/C=C/C=C/C[C@@H](C)OC(=O)C[C@H]1OC(C)=O` (stereo not given in full) were -1.32% (inactive), “inactive” and “inactive”.
The matching figures for `C=C1[C@H](CO)[C@@H](O)C[C@@H]1n1cnc2c(=O)[nH]c(N)nc21`: -2.99% (inactive), “inactive” and “inactive”.
Turning to `CCCCCCCCCCCCOS(=O)(=O)O`, the max activation in test [1] is -3.52% (inactive).
With `O=C1c2ccccc2C(=O)C1c1ccc(F)cc1`, the Potency in test [1] is 28.2 µM (active); in test [3] it was 12.6 µM (active). Moreover, the Potency result in test [2] was “inactive”.
For the compound `N#Cc1c(N(CC(=O)O)CC(=O)O)sc(C(=O)O)c1CC(=O)O`, in test [1], the max activation was -5.61% (inactive). In addition, the Potency result in test [2] and in test [3] was “inactive” throughout.
Regarding `COc1ccc(/C=N/NC(=O)c2ccncc2)c(C(=O)O)c1OC`, the max activation in test [1] is -2.1% (inactive). Further, the Potency result in test [2] and in test [3] was “inactive” each time.
As to `O=C(O)c1ccccn1`, in test [1], the max activation is -2.98% (inactive).
For the compound `CC1(C)S[C@@H]2[C@H](NC(=O)[C@H](N)c3ccc(O)cc3)C(=O)N2[C@H]1C(=O)O`, the max activation in test [1] is -0.49% (inactive). Also, the Potency result in test [2] and in test [3] was “inactive” each time.
Consider `C=CCN1C(=O)C(CC(C)C)NC1=S` (stereo not given), for which the max activation in test [1] is 12.3% (inactive). Besides, the Potency entry in test [2] and in test [3] was “inactive” throughout.
Turning to `COc1cc(NS(C)(=O)=O)ccc1Nc1c2ccccc2nc2ccccc12`, the max activation in test [1] is -19% (inactive). For the same compound, the Potency entry in test [2] is “inactive”.
Regarding `O=S(=O)(O)O`, the max activation in test [1] is 0.359% (inactive).
For `CCN1\C(=C/C=C/C=C/c2sc3ccccc3[n+]2CC)Sc2ccccc21`, the max activation in test [1] is -28.2% (inactive). Besides, the Potency result in test [2] is “inactive”.
For `NC[C@H]1O[C@H](O[C@H]2[C@H](O)[C@@H](O[C@H]3O[C@H](CO)[C@@H](O)[C@H](N)[C@H]3O)[C@H](N)C[C@@H]2N)[C@H](N)C[C@@H]1O`, the max activation in test [1] was 7.07% (inactive). The Potency result in test [2] and in test [3] was “inactive” throughout.
Take `CC(C)(Oc1ccc(C2CCCc3ccccc32)cc1)C(=O)O` (stereo not given): the max activation in test [1] was -3.77% (inactive). Moreover, the Potency result in test [2] and in test [3] was “inactive” each time.
On to `CCCOC(=O)c1ccccc1O`, for which the max activation in test [1] was -4.53% (inactive). The Potency result in test [2] and in test [3] was “inactive” each time.
For the compound `CCCCC[C@H](O)/C=C/[C@@H]1[C@@H](C/C=C\CCCC(=O)O)[C@@H](O)C[C@H]1O`, the max activation in test [1] is -3.99% (inactive) and -0.657% (inactive). For the same compound, the Potency result in test [2] and in test [3] was “inactive” in each case.
`CCCCCCCCCCCCCCCCCCOCC(COP(=O)([O-])OCC[N+](C)(C)C)OC` (stereo not given): the max activation in test [1] is -1.53% (inactive). Moreover, the Potency entry in test [2] and in test [3] was “inactive” in each case.
In the case of `O.O.O.O.O.O.O.O=S(=O)([O-])[O-].[Co+2]`, in test [1], the max activation was -2.66% (inactive).
`OCCCNc1ccccc1`: in test [1], the max activation was -0.22% (inactive). Moreover, the Potency entry in test [2] and in test [3] was “inactive” throughout.
Regarding `CCCCCCCCCCCCCCCCCC(=O)O`, the max activation in test [1] was -4.34% (inactive).
Still for that read-out and setting: the value for `Cc1ncc(C[n+]2csc(CCO)c2C)c(N)n1` was -0.76% (inactive).
On the same count and under the same terms, under `CN1[C@@H](CC(=O)c2ccccc2)CCC[C@H]1C[C@H](O)c1ccccc1` stands 4.75% (inactive).
`C[N+](C)(C)CCOP(=O)(O)OP(=O)([O-])OC[C@H]1O[C@@H](n2ccc(N)nc2=O)[C@H](O)[C@@H]1O`: the max activation in test [1] was -1.05% (inactive). For the same compound, the Potency entry in test [2] and in test [3] was “inactive” throughout.
Consider `NC(=O)[C@@H]1C[C@]2(NC(=O)NC2=O)c2cc(F)ccc2O1`, for which, in test [1], the max activation was -1.76% (inactive). Also, the Potency result in test [2] and in test [3] was “inactive” each time.
